Laboratory results: PubChem BioAssay (EPA / NIEHS)
Records with an inconclusive call do not appear. The source holds several records for some structures; these can differ, active in one and inactive in another. The source made the active and inactive calls. The calls were made as follows, unless noted: active = hit-call score of the fitted dose curve at least 0.9, where 1 is the maximum; inactive = score below 0.9.

Key:
[1] = BSK_3C_VCAM1: BioMAP Diversity Plus: 3C Assay for Vascular cell adhesion molecule 1 (VCAM1) Biomarker Activity (AID 2282999); conditions: BioMAP 3C HUVEC, VCAM1 ELISA, cytokine-stimulated; actives raise or lower the signal
How it was run: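 Human umbilical vein endothelial cells were dosed with compound for 24 h, after which cell-surface VCAM-1 was quantified by ELISA. Bidirectional curve fitting used DMSO as negative control and activity baseline.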

[2] = BSK_4H_Eotaxin3: BioMAP Diversity Plus: 4H Assay for Eotaxin 3 Biomarker Activity (AID 2283000); conditions: primary human endothelial cells (HUVEC); actives raise or lower the signal
How it was run: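 Chemicals were added to human umbilical vein endothelium cultures, and Eotaxin-3 was quantified by ELISA at 24 h. Values were derived by bidirectional fitting with DMSO serving as negative control and activity baseline.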

[3] = target: human Peroxisome Proliferator-activated Receptor alpha (PPARa), PPARA (gene 5465) (UniProt Q07869); assay: ATG_PPARa_TRANS: Attagene TRANS-FACTORIAL HepG2 Assay for human Peroxisome Proliferator-activated Receptor alpha (PPARa) (AID 2283001; active = hit-call score of the fitted dose curve at least 0.9, where 1 is the maximum)
Chain of human Peroxisome Proliferator-activated Receptor alpha (PPARa), PPARA (gene 5465) (Q07869 whole entry, looked up, the tested form may be a part): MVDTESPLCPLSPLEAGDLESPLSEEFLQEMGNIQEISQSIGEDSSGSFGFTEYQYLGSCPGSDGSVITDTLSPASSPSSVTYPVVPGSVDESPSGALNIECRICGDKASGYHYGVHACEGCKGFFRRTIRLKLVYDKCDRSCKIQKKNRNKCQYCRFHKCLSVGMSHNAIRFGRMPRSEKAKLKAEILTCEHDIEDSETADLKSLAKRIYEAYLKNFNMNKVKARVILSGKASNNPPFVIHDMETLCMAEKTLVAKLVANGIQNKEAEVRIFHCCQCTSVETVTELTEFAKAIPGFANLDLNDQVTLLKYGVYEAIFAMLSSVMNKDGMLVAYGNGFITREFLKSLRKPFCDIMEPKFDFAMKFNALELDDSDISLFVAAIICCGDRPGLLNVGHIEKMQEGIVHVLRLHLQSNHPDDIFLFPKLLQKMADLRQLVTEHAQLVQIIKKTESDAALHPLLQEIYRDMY
How it was run: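 Gain-of-signal endpoint: reporter mRNA induction relative to DMSO, detected by fluorescent RT-PCR and capillary electrophoresis. HepG2 cells transiently carried GAL4-UAS-driven reporter units plus NR-Gal4 fusion; exposure lasted 24 h.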

[4] = target: human Retinoic Acid Receptor beta (RARb), RARB (gene 5915) (UniProt P10826); assay: ATG_RARb_TRANS: Attagene TRANS-FACTORIAL HepG2 Assay for human Retinoic Acid Receptor beta (AID 2283004; active = hit-call score of the fitted dose curve at least 0.9, where 1 is the maximum)
Chain of human Retinoic Acid Receptor beta (RARb), RARB (gene 5915) (P10826 whole entry, looked up): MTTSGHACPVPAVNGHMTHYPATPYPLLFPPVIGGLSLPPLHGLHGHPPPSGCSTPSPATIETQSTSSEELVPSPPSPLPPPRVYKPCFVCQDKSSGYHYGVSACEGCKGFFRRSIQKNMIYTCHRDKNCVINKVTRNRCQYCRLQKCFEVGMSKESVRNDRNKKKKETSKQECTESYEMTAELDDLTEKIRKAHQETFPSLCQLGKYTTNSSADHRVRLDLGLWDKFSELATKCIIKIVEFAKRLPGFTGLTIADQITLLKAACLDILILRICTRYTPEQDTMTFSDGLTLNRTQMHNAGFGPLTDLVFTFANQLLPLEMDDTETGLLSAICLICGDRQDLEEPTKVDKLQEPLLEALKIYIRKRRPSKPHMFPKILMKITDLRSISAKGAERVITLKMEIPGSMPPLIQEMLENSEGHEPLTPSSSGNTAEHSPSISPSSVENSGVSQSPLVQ
How it was run: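 Transient transfection of HepG2 with multiple reporter units → chemical dosing, 24 h → total RNA isolation → RT with oligo(dT) → reporter-specific PCR, 6-FAM primer extension, HpaI digest → capillary electrophoresis. Positive direction vs DMSO control.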

[5] = target: Retinoic acid receptor alpha (Homo sapiens) (UniProt P10276); assay: ATG_RARa_TRANS: Attagene TRANS-FACTORIAL HepG2 Assay for human Retinoic Acid Receptor alpha (RARa) (AID 2283005; active = hit-call score of the fitted dose curve at least 0.9, where 1 is the maximum;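 as to AC50: potency for increased reporter signal meaning RARa activation over DMSO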)
Chain of Retinoic acid receptor alpha (Homo sapiens) (P10276 whole entry, looked up, the tested form may be a part): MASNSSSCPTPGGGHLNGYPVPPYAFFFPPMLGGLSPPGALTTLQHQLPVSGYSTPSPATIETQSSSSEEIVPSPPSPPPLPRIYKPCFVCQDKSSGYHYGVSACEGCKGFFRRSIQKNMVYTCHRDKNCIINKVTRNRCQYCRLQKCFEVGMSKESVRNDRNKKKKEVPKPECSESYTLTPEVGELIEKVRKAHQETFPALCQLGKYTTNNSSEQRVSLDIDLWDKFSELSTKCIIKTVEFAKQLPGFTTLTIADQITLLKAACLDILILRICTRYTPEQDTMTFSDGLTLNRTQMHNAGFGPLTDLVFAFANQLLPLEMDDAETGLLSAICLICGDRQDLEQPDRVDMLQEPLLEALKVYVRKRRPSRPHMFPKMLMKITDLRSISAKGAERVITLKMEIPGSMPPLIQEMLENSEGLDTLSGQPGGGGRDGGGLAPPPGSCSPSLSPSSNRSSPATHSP
How it was run: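 HepG2 cells transiently transfected with multiple reporter units expressing chimeric RARα-GAL4 fusion, with GAL4-UAS-driven reporters. After 24 h compound exposure, reporter mRNA induction quantified by RT-PCR and capillary electrophoresis with fluorescent labeling; gain-of-signal fitted relative to DMSO control.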

[6] = BSK_3C_Proliferation: Cell Proliferation Assessment in the BioMAP Diversity Plus: 3C Assay (AID 2283006); conditions: primary human endothelial cells (HUVEC);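 as to AC50: potency may reflect either rise or fall in cell number versus DMSO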
How it was run: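 Read-out is total protein by SRB absorbance at 560 nm, taken as a proxy for relative cell number. Primary human umbilical vein endothelium cultured below confluence was dosed for 48 h, TCA-fixed and SRB-stained; curves were fitted bidirectionally versus DMSO.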

[7] = target: Peroxisome proliferator-activated receptor gamma (Homo sapiens) (UniProt P37231); assay: ATG_PPARg_TRANS: Attagene TRANS-FACTORIAL HepG2 Assay for human Peroxisome Proliferator-activated Receptor-gamma (PPARg) (AID 2283007; active = hit-call score of the fitted dose curve at least 0.9, where 1 is the maximum)
Chain of Peroxisome proliferator-activated receptor gamma (Homo sapiens) (P37231 whole entry, looked up, the tested form may be a part): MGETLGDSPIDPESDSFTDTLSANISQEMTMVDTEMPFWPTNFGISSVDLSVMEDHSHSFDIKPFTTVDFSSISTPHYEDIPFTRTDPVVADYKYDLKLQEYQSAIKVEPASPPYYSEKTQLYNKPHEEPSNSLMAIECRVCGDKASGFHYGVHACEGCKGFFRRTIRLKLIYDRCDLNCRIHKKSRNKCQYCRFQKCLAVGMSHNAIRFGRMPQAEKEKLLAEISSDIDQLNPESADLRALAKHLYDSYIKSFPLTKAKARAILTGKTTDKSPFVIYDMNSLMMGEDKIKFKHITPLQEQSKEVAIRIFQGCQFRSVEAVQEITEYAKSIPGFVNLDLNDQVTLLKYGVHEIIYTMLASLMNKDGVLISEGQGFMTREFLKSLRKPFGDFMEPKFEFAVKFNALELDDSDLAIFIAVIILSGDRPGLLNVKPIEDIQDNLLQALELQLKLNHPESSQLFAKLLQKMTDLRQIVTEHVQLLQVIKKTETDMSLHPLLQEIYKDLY
How it was run: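 After 24 h of chemical exposure, transfected HepG2 cells carrying PPARγ-Gal4 chimera reporter constructs are lysed for RNA. Reporter transcripts are measured by RT-PCR and capillary electrophoresis with fluorescent labelling, and gain of signal is fitted versus DMSO.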

[8] = target: Nuclear receptor subfamily 1 group I member 2 (Homo sapiens) (UniProt O75469); assay: ATG_PXR_TRANS: Attagene TRANS-FACTORIAL HepG2 Assay for human Pregnane X Receptor (PXR) (AID 2283008; active = hit-call score of the fitted dose curve at least 0.9, where 1 is the maximum)
Chain of Nuclear receptor subfamily 1 group I member 2 (Homo sapiens) (O75469 whole entry, looked up, the tested form may be a part): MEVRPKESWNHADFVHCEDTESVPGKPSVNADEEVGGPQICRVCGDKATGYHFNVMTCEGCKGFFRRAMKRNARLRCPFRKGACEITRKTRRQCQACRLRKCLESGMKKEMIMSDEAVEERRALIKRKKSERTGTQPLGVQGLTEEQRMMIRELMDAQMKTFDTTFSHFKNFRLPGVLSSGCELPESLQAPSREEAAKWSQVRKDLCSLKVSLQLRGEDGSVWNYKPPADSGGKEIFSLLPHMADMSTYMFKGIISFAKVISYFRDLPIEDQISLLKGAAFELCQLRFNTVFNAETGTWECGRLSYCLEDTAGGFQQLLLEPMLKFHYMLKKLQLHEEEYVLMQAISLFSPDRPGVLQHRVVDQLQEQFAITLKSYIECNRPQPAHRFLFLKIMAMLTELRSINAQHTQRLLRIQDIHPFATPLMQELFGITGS
How it was run: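 Read-out is fluorescence of labelled reporter cDNA fragments separated by capillary electrophoresis after RT-PCR and HpaI digestion. Source: HepG2 cells carrying PXR-GAL4/UAS reporter constructs, treated 24 h; activity fitted upward relative to DMSO.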

[9] = target: human RAR-related Orphan Receptor beta (RORb), RORB (gene 6096) (UniProt Q92753); assay: ATG_RORb_TRANS: Attagene TRANS-FACTORIAL HepG2 Assay for human RAR-related Orphan Receptor beta (RORb) (AID 2283010; active = hit-call score of the fitted dose curve at least 0.9, where 1 is the maximum)
How it was run: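 Readout is reporter-gene mRNA induction, detected as fluorescence after RT-PCR and capillary electrophoresis, fitted for gain of signal against DMSO controls. Transiently transfected HepG2 liver cells carrying GAL4-UAS reporter constructs were treated for 24 hours.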

[10] = read-out: E-selectin (Homo sapiens) (UniProt P16581); assay: BSK_3C_Eselectin: BioMAP Diversity Plus: 3C Assay for Eselectin Biomarker Activity (AID 2283015); conditions: primary human endothelial cells (HUVEC); actives raise or lower the signal
How it was run: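 ELISA read-out of E-selectin on endothelial monolayers after 24 h chemical treatment. Human umbilical vein primary cells served as the system, with DMSO defining baseline activity for bidirectional fitting.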

[11] = read-out: Interleukin-1 alpha (IL1a), IL1A (gene 3552); assay: BSK_BE3C_IL1a: BioMAP Diversity Plus: BE3C Assay for Interleukin-1 alpha (IL1a) Biomarker Activity (AID 2283016); conditions: primary human bronchial epithelial cells; actives raise or lower the signal
How it was run: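 BE3C primary human bronchial epithelium; cpd 24 h; IL-1a by ELISA; bidirectional fit vs DMSO; parallel SRB (0.1% SRB, 10% TCA fix, 560 nm) for cytotoxicity.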

[12] = read-out: Monocyte Chemoattractant Protein-1 (MCP1), CCL2 (gene 6347); assay: BSK_3C_MCP1: BioMAP Diversity Plus: 3C Assay for Monocyte Chemoattractant Protein-1 (MCP1) Biomarker Activity (AID 2283017); conditions: primary human endothelial cells (HUVEC); actives raise or lower the signal
How it was run: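 ELISA read-out of MCP-1 from human umbilical vein endothelial cell cultures harvested 24 h post-dosing. Gain or loss of signal was fitted relative to DMSO.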

[13] = read-out: Monocyte Chemoattractant Protein-1 (MCP1), CCL2 (gene 6347); assay: BSK_4H_MCP1: BioMAP Diversity Plus: 4H Assay for Monocyte Chemoattractant Protein-1 (MCP1) Biomarker Activity (AID 2283018); conditions: primary human endothelial cells (HUVEC); actives raise or lower the signal
How it was run: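 ELISA read-out of MCP-1 from human vascular endothelial primary cells taken at 24 hours after compound exposure. Activity was fitted in both directions relative to DMSO, which served as negative control.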

[14] = read-out: Human Leukocyte Antigen - DR isotype (HLADR), HLA-DRA (gene 3122); assay: BSK_3C_HLADR: BioMAP Diversity Plus: 3C Assay for Human Leukocyte Antigen - DR isotype (HLADR) Biomarker Activity (AID 2283019); conditions: primary human endothelial cells (HUVEC); actives raise or lower the signal
How it was run: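 ELISA readout of surface HLA-DR on human umbilical vein endothelium, taken 24 h after chemical treatment. Gain- and loss-of-signal were both fitted relative to DMSO.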

[15] = target: human Retinoic Acid Receptor gamma (RARg), RARG (gene 5916) (UniProt P13631); assay: ATG_RARg_TRANS: Attagene TRANS-FACTORIAL HepG2 Assay for human Retinoic Acid Receptor gamma (RARg) (AID 2283009; active = hit-call score of the fitted dose curve at least 0.9, where 1 is the maximum)
Chain of human Retinoic Acid Receptor gamma (RARg), RARG (gene 5916) (P13631 whole entry, looked up): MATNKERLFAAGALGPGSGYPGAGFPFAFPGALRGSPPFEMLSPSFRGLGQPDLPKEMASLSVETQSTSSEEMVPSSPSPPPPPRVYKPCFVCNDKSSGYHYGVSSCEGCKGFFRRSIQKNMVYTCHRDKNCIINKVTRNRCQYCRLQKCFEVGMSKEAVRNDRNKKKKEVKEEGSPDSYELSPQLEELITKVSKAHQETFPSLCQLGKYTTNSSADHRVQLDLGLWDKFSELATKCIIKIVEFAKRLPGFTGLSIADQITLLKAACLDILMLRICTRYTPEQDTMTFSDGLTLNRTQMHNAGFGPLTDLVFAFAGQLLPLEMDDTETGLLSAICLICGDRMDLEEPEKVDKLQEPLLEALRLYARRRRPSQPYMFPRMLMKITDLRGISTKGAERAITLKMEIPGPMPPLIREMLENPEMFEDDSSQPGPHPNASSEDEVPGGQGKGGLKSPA
How it was run: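 Transient transfection of HepG2 with multi-reporter constructs, then 24 h chemical treatment. Total RNA isolated, reverse-transcribed, PCR-amplified, fluorescently labelled and resolved by capillary electrophoresis; activity scored as mRNA induction versus DMSO.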

[16] = target: Retinoic acid receptor RXR-alpha (Homo sapiens) (UniProt P19793); assay: ATG_RXRa_TRANS: Attagene TRANS-FACTORIAL HepG2 Assay for human Retinoid X Receptor alpha (RXRa) (AID 2283012; active = hit-call score of the fitted dose curve at least 0.9, where 1 is the maximum)
Chain of Retinoic acid receptor RXR-alpha (Homo sapiens) (P19793 whole entry, looked up, the tested form may be a part): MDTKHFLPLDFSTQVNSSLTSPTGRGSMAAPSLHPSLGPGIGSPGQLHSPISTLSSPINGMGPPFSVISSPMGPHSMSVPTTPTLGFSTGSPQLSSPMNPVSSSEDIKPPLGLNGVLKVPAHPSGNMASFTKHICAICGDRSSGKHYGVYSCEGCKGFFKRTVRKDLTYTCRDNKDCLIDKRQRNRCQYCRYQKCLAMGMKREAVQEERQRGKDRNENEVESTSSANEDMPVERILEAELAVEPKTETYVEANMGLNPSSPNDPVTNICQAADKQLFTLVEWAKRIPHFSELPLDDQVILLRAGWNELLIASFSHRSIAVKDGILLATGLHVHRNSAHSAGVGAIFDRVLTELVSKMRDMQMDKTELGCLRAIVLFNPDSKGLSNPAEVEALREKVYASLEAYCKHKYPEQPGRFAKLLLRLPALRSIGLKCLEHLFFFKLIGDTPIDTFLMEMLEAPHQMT
How it was run: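 Transient transfection of human HepG2 with multiple GAL4-UAS reporter constructs; 24 h compound exposure; total RNA isolated, reverse-transcribed, PCR-amplified, 6-FAM labelled, HpaI-cut, resolved by capillary electrophoresis. Positive-direction fit versus DMSO.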

[17] = target: human Retinoid X Receptor beta (RXRb), RXRB (gene 6257) (UniProt P28702); assay: ATG_RXRb_TRANS: Attagene TRANS-FACTORIAL HepG2 Assay for human Retinoid X Receptor beta (RXRb) (AID 2283013; active = hit-call score of the fitted dose curve at least 0.9, where 1 is the maximum)
Chain of human Retinoid X Receptor beta (RXRb), RXRB (gene 6257) (P28702 whole entry, looked up, the tested form may be a part): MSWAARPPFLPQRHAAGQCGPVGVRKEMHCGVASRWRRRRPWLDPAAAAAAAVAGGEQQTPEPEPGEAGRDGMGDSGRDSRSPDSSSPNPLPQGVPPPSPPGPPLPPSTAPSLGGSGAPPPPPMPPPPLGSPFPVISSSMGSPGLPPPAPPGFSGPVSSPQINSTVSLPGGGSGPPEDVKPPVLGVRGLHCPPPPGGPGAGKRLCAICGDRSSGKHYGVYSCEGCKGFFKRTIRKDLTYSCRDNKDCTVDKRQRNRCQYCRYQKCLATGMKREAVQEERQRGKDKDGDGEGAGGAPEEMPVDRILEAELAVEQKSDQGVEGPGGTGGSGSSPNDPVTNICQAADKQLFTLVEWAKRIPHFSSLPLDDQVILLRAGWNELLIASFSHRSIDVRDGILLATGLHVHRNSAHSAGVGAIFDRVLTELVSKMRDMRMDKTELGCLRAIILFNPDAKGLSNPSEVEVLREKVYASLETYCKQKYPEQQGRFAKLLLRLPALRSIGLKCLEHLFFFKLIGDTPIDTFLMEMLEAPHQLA
How it was run: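 Transfect HepG2 with GAL4-UAS multi-reporter constructs (chimeric NR-Gal4, TRANS format); dose compound 24 h; isolate RNA, RT-PCR, FAM primer extension, HpaI digest; quantify by capillary electrophoresis; positive direction vs DMSO.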

[18] = target: human RAR-related Orphan Receptor gamma (RORg), RORC (gene 6097) (UniProt P51449); assay: ATG_RORg_TRANS: Attagene TRANS-FACTORIAL HepG2 Assay for human RAR-related Orphan Receptor gamma (RORg) (AID 2283011; active = hit-call score of the fitted dose curve at least 0.9, where 1 is the maximum)
Chain of human RAR-related Orphan Receptor gamma (RORg), RORC (gene 6097) (P51449 whole entry, looked up, the tested form may be a part): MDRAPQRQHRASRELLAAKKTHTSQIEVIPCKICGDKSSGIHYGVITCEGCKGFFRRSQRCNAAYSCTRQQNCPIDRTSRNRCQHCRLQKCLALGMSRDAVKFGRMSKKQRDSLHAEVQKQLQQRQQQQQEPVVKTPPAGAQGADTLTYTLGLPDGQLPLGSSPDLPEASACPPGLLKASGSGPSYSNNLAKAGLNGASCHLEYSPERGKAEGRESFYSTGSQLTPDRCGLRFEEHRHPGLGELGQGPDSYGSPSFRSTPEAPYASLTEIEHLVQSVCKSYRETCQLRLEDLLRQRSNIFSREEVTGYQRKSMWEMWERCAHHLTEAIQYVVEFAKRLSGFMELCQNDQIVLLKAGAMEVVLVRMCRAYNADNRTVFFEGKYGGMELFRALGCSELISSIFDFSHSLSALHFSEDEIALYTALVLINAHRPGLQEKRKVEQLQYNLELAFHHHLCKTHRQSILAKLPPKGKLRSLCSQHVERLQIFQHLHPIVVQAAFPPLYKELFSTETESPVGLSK
How it was run: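 First, HepG2 liver cells were transfected with GAL4-UAS-driven reporter constructs and the RORg-Gal4 fusion. Next, they were treated with chemical for 24 h. Finally, reporter mRNA was quantified by RT-PCR and capillary electrophoresis, with upward activity fitted against DMSO.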

Measured: AC50

Chain of E-selectin (Homo sapiens) (P16581 whole entry, looked up): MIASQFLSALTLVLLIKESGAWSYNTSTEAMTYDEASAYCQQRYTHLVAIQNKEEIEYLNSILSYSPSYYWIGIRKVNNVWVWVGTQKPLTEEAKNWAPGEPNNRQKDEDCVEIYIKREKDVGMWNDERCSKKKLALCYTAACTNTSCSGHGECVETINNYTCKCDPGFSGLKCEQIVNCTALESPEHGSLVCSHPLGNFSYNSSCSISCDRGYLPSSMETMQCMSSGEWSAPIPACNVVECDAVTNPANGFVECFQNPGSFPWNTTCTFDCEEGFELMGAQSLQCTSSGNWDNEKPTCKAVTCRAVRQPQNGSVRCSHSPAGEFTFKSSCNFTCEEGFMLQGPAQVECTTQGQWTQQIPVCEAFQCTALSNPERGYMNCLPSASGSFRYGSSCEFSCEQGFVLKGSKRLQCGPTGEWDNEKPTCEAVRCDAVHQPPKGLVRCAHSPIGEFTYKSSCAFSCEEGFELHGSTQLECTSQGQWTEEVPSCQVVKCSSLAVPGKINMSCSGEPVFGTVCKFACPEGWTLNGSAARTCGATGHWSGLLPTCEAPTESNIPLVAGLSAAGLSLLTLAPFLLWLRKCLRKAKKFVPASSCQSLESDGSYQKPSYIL

COC(=O)c1ccccc1C(=O)OC
not listed: [15] | [16] | [17] | [18]
inactive: all other assays above

CC(Oc1ccc(Cl)cc1Cl)C(=O)O (configuration not stated)
not listed: [7] | [9] | [18]
inactive: all other assays above

COP(=S)(OC)Oc1nc(Cl)c(Cl)cc1Cl
active: [6] 31.9 µM | [10] 35.2 µM
not listed: [3] | [7] | [9] | [18]
inactive: all other assays above

CCc1nn(C)c(C(=O)NCc2ccc(C(C)(C)C)cc2)c1Cl
active: [1] 31.8 µM | [2] 27.1 µM | [6] 15.6 µM | [10] 20 µM | [11] 20 µM | [12] 28.4 µM | [13] 20 µM | [14] 17.3 µM
inactive: [3] | [4] | [5] | [8] | [15] | [18]

CCCCNC(=O)n1c(NC(=O)OC)nc2ccccc21
active: [6] 11.2 µM | [12] 10 µM | [14] 13.7 µM
not listed: [4] | [9] | [18]
inactive: all other assays above

CCOC(=O)CC(SP(=S)(OC)OC)C(=O)OCC (configuration not stated)
active: [8] 1.53 µM | [17] 63.4 µM | [14] 20 µM
inactive: [1] | [2] | [3] | [6] | [8] | [18] | [16] | [17] | [10] | [11] | [12] | [13]

CCOP(=S)(OCC)SCn1c(=O)oc2cc(Cl)ccc21
active: [5] 12.9 µM | [6] 29.2 µM | [8] 13.2 µM
not listed: [7] | [9]
inactive: all other assays above
